Laboratory results reported in PubChem BioAssay.
Where “and” joins values, the source holds several entries; their conditions need not be identical. Identical values can stand only once. Values without a mark were called inactive. Entries that show only a call come without a potency. For some of these results: Potency and affinity values are given separately. Calls of active or inactive are those of the source. Unless noted, how the calls were made is not given here.

Experiments:
[1] = antimalarial activity against Dd2 strain (AID 2302;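 active means growth inhibition above 50% at the single 2 µM test dose, taken to imply half-maximal potency below 2 µM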); settings: P. falciparum Dd2 in RBCs, LDH growth readout, 72 h; at 2 µM; active compounds read high
[2] = human hepatoma cell viability loss – ATP luminescence, cytotoxicity control for P. falciparum antimalarial project, primary screen (AID 2303;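 active means inhibition above 50%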); settings: HepG2 viability, 24-48 h, at 10 µM, active compounds read high
[3] = target: L-lactate dehydrogenase (Plasmodium falciparum (isolate CDC / Honduras)) (UniProt Q27743); experiment: PfLDH activity inhibition – cell lysate, 3D7 strain, counter-screen for P. falciparum growth inhibition project (AID 2304); settings: P. falciparum 3D7 crude extract, LDH APAD/NBT absorbance; at 2 µM; active compounds read high
Sequence of L-lactate dehydrogenase (Plasmodium falciparum (isolate CDC / Honduras)) (Q27743 whole entry, looked up): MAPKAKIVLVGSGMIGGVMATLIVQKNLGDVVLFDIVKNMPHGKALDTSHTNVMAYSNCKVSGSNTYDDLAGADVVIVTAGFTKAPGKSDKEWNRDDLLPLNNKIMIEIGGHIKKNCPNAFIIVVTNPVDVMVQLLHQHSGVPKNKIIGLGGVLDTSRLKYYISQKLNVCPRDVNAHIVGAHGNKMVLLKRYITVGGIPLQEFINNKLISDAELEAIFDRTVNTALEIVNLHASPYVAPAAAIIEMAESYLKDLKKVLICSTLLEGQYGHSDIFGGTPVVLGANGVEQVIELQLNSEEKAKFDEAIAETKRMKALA

[4] = inhibition of 3D7 malaria parasite growth – strain 3D7 (AID 2306); settings: P. falciparum 3D7 erythrocytic growth, LDH absorbance, 72 h; at 2 µM; active compounds read high
[5] = target: Calcium-dependent protein kinase 1 (Plasmodium falciparum (isolate 3D7)) (UniProt P62344); experiment: PfCDPK1 kinase inhibitors, biochemical, TCAMS library (AID 1159585; cut-off not given, nearly all actives have IC50 up to about 0.98 µM;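 further: inhibitors leave more ATP so luminescence rises with inhibition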); settings: recombinant PfCDPK1, Kinase-Glo ATP depletion luminescence
Sequence of Calcium-dependent protein kinase 1 (Plasmodium falciparum (isolate 3D7)) (P62344 whole entry, looked up): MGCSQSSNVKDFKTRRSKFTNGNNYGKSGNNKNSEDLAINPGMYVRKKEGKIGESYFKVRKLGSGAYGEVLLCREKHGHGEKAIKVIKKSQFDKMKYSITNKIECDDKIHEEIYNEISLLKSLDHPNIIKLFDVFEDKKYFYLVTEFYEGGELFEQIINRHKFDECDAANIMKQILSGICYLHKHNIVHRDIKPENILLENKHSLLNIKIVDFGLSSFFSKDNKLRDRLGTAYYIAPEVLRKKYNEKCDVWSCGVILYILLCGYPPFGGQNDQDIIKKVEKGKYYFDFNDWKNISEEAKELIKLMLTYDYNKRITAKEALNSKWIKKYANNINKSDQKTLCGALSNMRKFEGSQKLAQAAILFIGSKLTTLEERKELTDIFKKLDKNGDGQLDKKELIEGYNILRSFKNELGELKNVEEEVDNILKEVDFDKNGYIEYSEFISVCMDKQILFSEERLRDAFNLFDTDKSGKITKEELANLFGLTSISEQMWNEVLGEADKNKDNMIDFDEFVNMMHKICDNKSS

[6] = target: Plasmodium falciparum protein kinase 6 (PK6, PF3D7_1337100) (UniProt Q8IDW1); experiment: PfPK6 kinase inhibitors, biochemical, TCAMS library (AID 1159586); settings: recombinant PfPK6, Kinase-Glo ATP depletion luminescence
Sequence of Plasmodium falciparum protein kinase 6 (PK6, PF3D7_1337100) (Q8IDW1 1-305): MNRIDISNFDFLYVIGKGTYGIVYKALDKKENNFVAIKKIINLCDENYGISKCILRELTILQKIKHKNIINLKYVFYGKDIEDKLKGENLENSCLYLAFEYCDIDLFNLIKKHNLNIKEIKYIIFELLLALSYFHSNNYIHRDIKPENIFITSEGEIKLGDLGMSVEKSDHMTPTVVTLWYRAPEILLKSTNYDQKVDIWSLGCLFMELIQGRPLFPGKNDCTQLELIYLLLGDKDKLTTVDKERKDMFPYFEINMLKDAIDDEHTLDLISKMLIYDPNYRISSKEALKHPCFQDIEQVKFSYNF

[7] = target: Protein kinase 7 (PK7), Plasmodium falciparum 3D7 (PF3D7_0213400) (UniProt Q7YTF7); experiment: inhibition of Plasmodium PK7 catalytic activity – biochemical, TCAMS antimalarial set, Kinase-Glo luminescence (AID 1159587); settings: recombinant PfPK7, Kinase-Glo ATP depletion luminescence
Sequence of Protein kinase 7 (PK7), Plasmodium falciparum 3D7 (PF3D7_0213400) (Q7YTF7 1-343): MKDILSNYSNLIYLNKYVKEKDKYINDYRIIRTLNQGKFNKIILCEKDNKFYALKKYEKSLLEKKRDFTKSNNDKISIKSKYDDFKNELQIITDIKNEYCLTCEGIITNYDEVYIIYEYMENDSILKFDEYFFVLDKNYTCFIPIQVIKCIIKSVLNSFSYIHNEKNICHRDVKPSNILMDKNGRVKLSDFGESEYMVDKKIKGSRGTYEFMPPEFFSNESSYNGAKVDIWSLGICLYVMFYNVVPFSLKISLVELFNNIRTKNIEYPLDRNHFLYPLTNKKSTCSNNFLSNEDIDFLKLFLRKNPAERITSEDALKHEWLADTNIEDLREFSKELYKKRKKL

[8] = target: Calcium-dependent protein kinase 4 (Plasmodium falciparum (isolate 3D7)) (UniProt Q8IBS5); experiment: PfCDPK4 kinase inhibitors, biochemical, TCAMS library (AID 1159588; cut-off not given, nearly all actives have IC50 up to about 0.91 µM); settings: recombinant PfCDPK4, Kinase-Glo ATP depletion luminescence
Sequence of Calcium-dependent protein kinase 4 (Plasmodium falciparum (isolate 3D7)) (Q8IBS5 whole entry, looked up): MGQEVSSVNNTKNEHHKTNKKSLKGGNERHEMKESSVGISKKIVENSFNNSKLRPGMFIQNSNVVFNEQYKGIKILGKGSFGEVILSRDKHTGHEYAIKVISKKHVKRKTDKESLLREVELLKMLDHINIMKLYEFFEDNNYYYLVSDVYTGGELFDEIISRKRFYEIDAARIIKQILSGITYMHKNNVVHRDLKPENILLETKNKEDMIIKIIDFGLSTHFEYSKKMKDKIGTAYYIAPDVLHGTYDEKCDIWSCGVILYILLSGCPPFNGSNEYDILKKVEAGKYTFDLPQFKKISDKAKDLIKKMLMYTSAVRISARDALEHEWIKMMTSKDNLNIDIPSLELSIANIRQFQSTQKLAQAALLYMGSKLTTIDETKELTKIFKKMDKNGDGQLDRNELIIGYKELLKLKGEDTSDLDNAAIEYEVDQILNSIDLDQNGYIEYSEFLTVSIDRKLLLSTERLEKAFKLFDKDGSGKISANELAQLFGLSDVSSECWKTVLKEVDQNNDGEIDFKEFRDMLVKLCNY

Row | Structure (SMILES) | growth inhibition [1] | inhibition [2] | inhibition [3] | growth inhibition [4] | outcome [5] | outcome [6] | outcome [7] | outcome [8]
1 | CC(C)CNCc1cccc(-c2cccc(CN(C(=O)c3cccs3)C3CCN(Cc4ccccc4)CC3)c2)c1 | 36% | 14% | -4% | 90% (active) | inactive | inactive | inactive | inactive
2 | CCCCCCCn1c(=O)c(C(=O)Nc2c(C)cccc2C)c(O)c2ccccc21 | 42% | 6% | -2% | 90% (active) | inactive | inactive | inactive | inactive
3 | CC[C@H]1CN2CCc3cc(OC)c(OC)cc3[C@@H]2C[C@@H]1C[C@H]1NCCc2c1cc(OC)c(O)c2I | 101% (active) | 54% (active) | -4% | 101% (active) | inactive | inactive | inactive | inactive
4 | COc1cccc(/C=C/C(=O)NC2CCC(CN3CCC(c4c[nH]c5ccccc45)CC3)CC2)c1 (centres undefined) | 26% and 38% | 19% and 30% | -1% and 6% | 94% (active) and 100% (active) | inactive | inactive | inactive | inactive
5 | c1ccc2c(NCCCCCCCCCNc3c4ccccc4nc4ccccc34)c3ccccc3nc2c1 | 95% (active) | 99% (active) | -6% | 100% (active) | inactive | inactive | inactive | inactive
6 | Cc1cc(O)cc2c(C3CCN(CC4CCN(C(=O)/C=C/c5ccc(Cl)c(Cl)c5)CC4)CC3)c[nH]c12 | 100% (active) | 33% | 3% | 101% (active) | inactive | inactive | inactive | inactive
7 | CN(C(=O)OCc1ccccc1)C1CCC(CCN2CCC3(CC2)C(=O)NCN3c2cccc(C(F)(F)F)c2)(c2ccccc2)CC1 (centres undefined) | 72% (active) | 19% | -2% | 80% (active) | inactive | inactive | inactive | inactive
8 | COC(=O)c1ccc(CC(C)NCC(O)c2cccc(Br)c2)cc1 (centres undefined) | 88% (active) | -6% | -2% | 99% (active) | inactive | inactive | inactive | inactive
